Source: PubChem BioAssay
Shown are actives, neighbours in structure and some others; about 21% of the full set was active somewhere.
Sm TGR block: blocks Schistosoma mansoni thioredoxin glutathione reductase. Q962Y6. purified TGR, DTNB reduction, TNB absorbance 405 nm. Potency, µM (series often up to 114 µM), for inactives: at the top dose activity change, negative = inhibition, hits mostly inhibitors. actives 3% (n = 360,000). AID 485364; note: potency is the fitted concentration of half-maximal effect; % is set by controls: 0 for no effect and ±100 for the full control effect; nearly all actives have a fitted effect of over 60% in size
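First, TGR (20 nM dispensed) and NADPH were mixed with compound. Second, a 15 min room-temperature incubation followed. Third, further NADPH and then DTNB were added to start the reaction. Finally, TNB absorbance was monitored kinetically.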
Cycloheximide cs: counter-screen for Shiga toxin inhibitors: cycloheximide protein synthesis inhibition; cell reporter, cycloheximide protein synthesis inhibition counterscreen; max response, %; actives 12% (n = 300,000); in the data active = max response mostly above about 13%, no sharp cut-off; inactive = mostly below about 14%; note: read at 38.3 µM for the half of the compounds with a filed dose; 0% is about no effect
Pf growth 96h: inhibits malaria parasite growth, 96 h; P. falciparum luciferase reporter growth, 96 h; Potency, µM (series often up to 28.7 µM), inactives show at the top dose activity change, negative = inhibition, actives largely listed as inhibitors; actives 6.9% (n = 320,000); note: potency is the fitted concentration of half-maximal effect; % is set by controls: 0 for no effect and ±100 for the full control effect
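Erythrocytes infected with luciferase-expressing P. falciparum were dispensed at 2% hematocrit and 0.05% parasitemia (final), then incubated with compounds 96 hours at 37 C in 5% CO2. Luminescence after detection reagent addition reported growth.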
NS1 function inh: influenza NS1 inhibition; Potency, µM (doses to about 46.1 µM), inactives show at the highest dose activity, positive = more growth; actives 0.4% (n = 270,000); calls by dose curve; note: potency is the fitted concentration of half-maximal effect; actives are rising curves; nearly all actives have a fitted effect of over 50% in size
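A cell-based growth assay was used: compounds that relieve NS1-induced slow growth of budding yeast raise OD600. Assay medium was yeast nitrogen base with ammonium sulphate and -URA supplement, pH 6.0, with 2% galactose.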
Shiga inhibitor: blocks Shiga toxin action in Vero cells; Vero cells, Shiga toxin protein synthesis inhibition reporter; actives 9.2% (n = 290,000); inhibition, % at 38.7 µM; in the data active = inhibition mostly above about 28%, no sharp cut-off; inactive = mostly below about 43%; note: 0% is about no effect
Pf growth 48h: P. falciparum growth inhibition at 48 hours (one generation); P. falciparum luciferase growth in erythrocytes, 48 h; actives 5.9% (n = 310,000); AID 504832; Potency, µM (top dose mostly 28.7 µM), inactives show top-dose activity change, negative = inhibition, hits mostly inhibitors; note: potency is the fitted concentration of half-maximal effect; % is set by controls: 0 for no effect and ±100 for the full control effect
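A one-generation exposure of luciferase-tagged malaria parasites in RPMI 1640/Albumax erythrocyte culture, 37 C and 5% CO2. Inhibition is inferred from decreased luminescence after adding detection reagent.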
* = called active by the depositor; ! = not confirmed by another sample. Unless noted, calls come from the whole dose curve; as a rule, active = well fitted curve in the direction sought with a large enough effect; inconclusive = small, poorly fitted or top-dose-only effect, or another doubt; inactive = no such curve, though single readings can be large; an effect the other way counts as inactive or inconclusive.

`COc1ccc(OC)c2nc(-c3cccnc3)ccc12` gave Sm TGR block -13.6%, Cycloheximide cs 29.2*, Pf growth 96h 39.5%, NS1 function inh -3.1% and Shiga inhibitor 47.5*.
For O=C(Nc1ccc(Cl)cc1)Nc1nc(-c2sccc2Br)cs1 the results were Sm TGR block -15.9%, Cycloheximide cs -3.6, Pf growth 96h 9.28µM*, NS1 function inh 8.7%, Shiga inhibitor 12.3 and Pf growth 48h 8.28µM*.
For CCCNC1=C(N(C(C)=O)c2cccc(F)c2)C(=O)c2ccccc2C1=O the results were Sm TGR block -10.1%, Cycloheximide cs -10.1, Pf growth 96h -24.0%, NS1 function inh -27.5%, Shiga inhibitor -20.3 and Pf growth 48h -81.9%.
For COc1cc(C(=O)N/N=C(\C)c2ccccn2)cc(OC)c1OC the results were Sm TGR block -2.9%, Cycloheximide cs 7.9, Pf growth 96h 17.6%, NS1 function inh -4.4%, Shiga inhibitor -13.1 and Pf growth 48h 16.5%.
For COc1ccc(C2=NS(=O)(=O)N(C)C(C(=O)Nc3ccc4c(c3)OCO4)=C2)cc1 the results were Sm TGR block -16.1%, Cycloheximide cs -2.2, Pf growth 96h 27.9%, NS1 function inh -10.7%, Shiga inhibitor 8.0 and Pf growth 48h 33.1%.
For Nc1c(C(=O)Nc2ccc(F)cc2)sc2nc(-c3ccco3)ccc12 the results were Sm TGR block inconclusive, Cycloheximide cs 32.4*, Pf growth 96h -14.5%, NS1 function inh -47.9%, Shiga inhibitor 67.1 and Pf growth 48h -19.6%.
Screening O=C(Cc1csc(NC(=O)Nc2ccc(Cl)cc2)n1)NCc1ccccn1 returned Sm TGR block 1.9%, Pf growth 96h 10.8% and Pf growth 48h 4.2%.
O=C(CCn1nnnc1CN1CCOCC1)N1CCC(c2ccccc2F)C1 (centres undefined) was read as Sm TGR block 25.1µM*, Cycloheximide cs 11.5, Pf growth 96h 39.9%, NS1 function inh 1.6%, Shiga inhibitor 11.2 and Pf growth 48h -9.2%.
`Cc1cccc(CNS(=O)(=O)c2ccc(-c3ccc(=O)[nH]n3)s2)c1` gave Sm TGR block 2.4%, Cycloheximide cs 7.1, Pf growth 96h 53.5%, NS1 function inh 3.7%, Shiga inhibitor -4.0 and Pf growth 48h 3.3%.
For COc1ccc(S(=O)(=O)n2nc(-c3ccco3)nc2NCc2ccc(C(C)C)cc2)cc1 the results were Sm TGR block -3.0%.
`COc1ccc(C(=O)Nc2nc(-c3nnn(-c4cc(OC)ccc4OC)c3C)ns2)cc1` gave Sm TGR block -10.4%.
For COc1ccc(CNC(=O)CCc2c(C)c3cc4c(C)c(C)oc4cc3oc2=O)cc1 the results were Sm TGR block -10.8%.
COc1cc(NC(=O)C(C)C)ccc1NC(=O)c1ccco1 was read as Sm TGR block 0.0%, Cycloheximide cs 58.3*, Pf growth 96h 12.0%, NS1 function inh -17.4%, Shiga inhibitor 63.3 and Pf growth 48h 199.2%.
Cc1ccc2[nH]c(=O)c(-c3nc4ccccn4c3NCc3ccco3)cc2c1 was read as Sm TGR block -13.6%, Cycloheximide cs 29.7, Pf growth 96h 4.65µM*, NS1 function inh 0.9%, Shiga inhibitor 33.2 and Pf growth 48h 32.7%.
For CCOC(=O)c1c(N)sc(N)c1C(=O)OCC the results were Sm TGR block 3.4%, Cycloheximide cs -0.4, Pf growth 96h -5.4%, NS1 function inh 9.2%, Shiga inhibitor -6.7 and Pf growth 48h inconclusive.
`CCCCCCCCNC(C)C(O)c1ccc(SC(C)C)cc1` (centres undefined) gave Sm TGR block 2.6%, Cycloheximide cs -2.0, Pf growth 96h 0.928µM*!, NS1 function inh -31.5%, Shiga inhibitor -7.6 and Pf growth 48h 1.85µM*.
For O=c1[nH]c([N+](=O)[O-])nn1C(c1ccccc1)c1ccccc1 the results were Sm TGR block 4.7%, Cycloheximide cs -4.1, Pf growth 96h inconclusive, NS1 function inh 0.8%, Shiga inhibitor -4.4 and Pf growth 48h inconclusive.
Screening COc1ccccc1NS(=O)(=O)c1cccc(C(=O)N2CCN(C/C=C/c3ccccc3)CC2)c1 returned Sm TGR block -19.2%, Cycloheximide cs -2.3, Pf growth 96h 8.28µM*, NS1 function inh -3.7%, Shiga inhibitor -0.9 and Pf growth 48h 5.86µM*.
Screening Cn1c(CCNC(=O)c2ccc(Cl)cc2)n[nH]c1=S returned Sm TGR block 0.9%, Cycloheximide cs 8.4, Pf growth 96h 55.5%, NS1 function inh 21.9%, Shiga inhibitor 16.7 and Pf growth 48h 45.3%.
`CCOc1ccccc1NC(=O)c1sc2ncn(CC(=O)N3CCOCC3)c(=O)c2c1C` gave Sm TGR block -16.4%, Cycloheximide cs 1.0, Pf growth 96h 6.1%, NS1 function inh -3.3%, Shiga inhibitor -5.4 and Pf growth 48h 7.6%.
